Reference: PubChem BioAssay (NCATS)
Inconclusive results are not listed. The source made the active and inactive calls. Calls follow the shape of the dose curve; as a rule, active = well fitted curve in the direction sought with a large enough effect; inconclusive = small, poorly fitted or top-dose-only effect, or another doubt; inactive = no such curve, though single readings can be large; an effect the other way counts as inactive or inconclusive.

Key:
[1] = target: Calcium and integrin-binding protein 1 (Homo sapiens) (UniProt Q99828); assay: Primary qHTS for Identification of Calcium Integrin Binding Protein 1 (CIB1) Competitor (AID 1508620);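 also: GST tagged CIB1 binding a fluorescein labelled alphaIIb integrin peptide tracer; top concentration of the series differs between compounds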
Outline: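 CIB1-GST (1 uM final) and compound incubated 15 min at room temperature before adding FITC-alphaIIb peptide tracer (100 nM final). Competition for binding read by fluorescence polarization (ex 480, em 540) after another 15 min at room temperature.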

[2] = Primary qHTS for inhibitors of nuclear receptor binding SET domain protein 2 (NSD2) in an isogenic RCH-ACV NSD2 p.E1099K mutant (9B) (AID 1645876); also: nearly all actives have a fitted effect of over 70% in size
[3] = Primary qHTS for inhibitors of nuclear receptor binding SET domain protein 2 (NSD2) in an RCH-ACV wild type WT cells (2C) (AID 1645877); also: nearly all actives have a fitted effect of over 70% in size
% is scaled to controls: 0 for no effect and ±100 for the full control effect.

Calcium and integrin-binding protein 1 (Homo sapiens), sequence (Q99828 whole entry, looked up): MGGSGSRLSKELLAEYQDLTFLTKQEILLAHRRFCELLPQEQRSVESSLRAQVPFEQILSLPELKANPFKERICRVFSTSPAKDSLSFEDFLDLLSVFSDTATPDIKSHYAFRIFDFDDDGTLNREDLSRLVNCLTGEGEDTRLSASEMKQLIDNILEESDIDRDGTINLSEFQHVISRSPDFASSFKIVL

CC1=CC(=O)CC(C)(C)C1CO[C@@H]1O[C@H](CO)[C@@H](O)[C@H](O)[C@H]1O (stereo not given in full)
inactive: Potency [1] | Potency [2] | Potency [3]

CC(C)C1(O)NC(=O)C(CC2(O)c3ccccc3N3C(=O)C(C)(C)NC32)n2c1nc1ccccc1c2=O (stereo not given)
inactive: Potency [1] | Potency [2] | Potency [3]

CC1OC(OC2C(OC(=O)[C@]34CCC(C)(C)C[C@H]3C3=CCC5[C@@]6(C)CC[C@H](OC7OC(C(=O)O)C(O)C(O)C7O)C(C)(C)C6CC[C@@]5(C)[C@]3(C)CC4O)OC(CO)C2O)C(O)C(O)C1OC1OCC(O)C(O)C1O (stereo not given in full)
inactive: Potency [1] | activity change, negative = viability loss [2] -7.94% [at 9.23 µM] | activity change, negative = cell killing [3] -12.2% [at 9.23 µM]

C=C1CC[C@@H]2[C@@](C)(CO[C@@H]3O[C@H](CO)[C@@H](O)[C@H](O)[C@H]3O)[C@H](O)CC[C@@]2(C)[C@@H]1CC/C(C)=C/CO[C@@H]1O[C@H](CO)[C@@H](O)[C@H](O)[C@H]1O
inactive: Potency [1] | Potency [2] | Potency [3]

CC(C)CC(=O)OC[C@@]1(O)C[C@@]23CC[C@H]4[C@@](C)(CCC[C@@]4(C)C(=O)O)[C@@H]2CC[C@@H]1C3
inactive: Potency [1] | Potency [2] | Potency [3]

COC(=O)C1=COC(OC2OC(CO)C(O)C(O)C2O)C2C(COC(=O)/C=C/c3ccc(O)c(O)c3)C(O)C(O)C12 (stereo not given)
inactive: Potency [1] | Potency [2] | Potency [3]

C#CCCCn1cc(-c2cccc3c2N[C@@H](C)CC(=O)N3)cn1
inactive: Potency [1] | Potency [2] | Potency [3]

CC(C)(O)/C=C/C(=O)[C@](C)(O)[C@H]1[C@H](O)C[C@@]2(C)[C@@H]3CC=C4[C@@H](C=C(O[C@@H]5O[C@H](CO)[C@@H](O)[C@H](O)[C@H]5O)C(=O)C4(C)C)[C@]3(C)C(=O)C[C@]12C
inactive: Potency [1] | Potency [2] | Potency [3]

OC[C@@]1(O)CO[C@H](OC[C@H]2O[C@@H](OC(CCCCc3ccc(O)cc3)CCc3ccc(O)cc3)[C@H](O)[C@@H](O)[C@@H]2O)[C@@H]1O (stereo not given in full)
inactive: Potency [1] | Potency [2] | Potency [3]

CC1=C2CC(=O)C(C)CC/C=C(\C)CC2(O)OC1=O (stereo not given)
inactive: Potency [1] | Potency [2] | Potency [3]

CC1C(=O)OCC2=CC[N+]3([O-])CCC(OC(=O)C(C)(O)C1(C)O)C23 (stereo not given)
inactive: Potency [1] | Potency [2] | Potency [3]

CC(O)C1CCC2C3CCC4CC(OC5OC(C(=O)O)C(O)C(O)C5O)CCC4(C)C3CCC12C (stereo not given)
inactive: Potency [1] | Potency [2] | Potency [3]

COC(=O)C1=CO[C@@H](O[C@@H]2O[C@H](CO)[C@@H](O)[C@H](O)[C@H]2O)[C@H]2[C@@H]1[C@H](O)[C@H](O)[C@]2(C)O
inactive: Potency [1] | Potency [2] | Potency [3]

COc1ccc(-n2c(=O)[nH]c3cc(C(=O)NCc4ccc(Cl)cc4)sc3c2=O)nc1OC
inactive: Potency [1] | Potency [2] | Potency [3]

CC1OC(OC2C(OC3C(O[C@H]4CC[C@@]5(C)C(CC[C@]6(C)C5C(=O)CC5=C7CC(C)(C)CC(O)[C@]7(C)CC[C@]56C)C4(C)C)OC(C(=O)O)C(O)C3O)OCC(O)C2O)C(O)C(O)C1O (stereo not given in full)
inactive: Potency [1] | outcome [2] inactive [at 9.23 µM] | outcome [3] inactive [at 9.23 µM]

CC1=C2C[C@@]3(C)[C@@H](CCC[C@@H]3C)C[C@@]2(O)OC1=O
inactive: Potency [1] | Potency [2] | Potency [3]

COC(=O)C1=CO[C@@H](O[C@@H]2O[C@H](CO[C@@H]3O[C@H](CO)[C@@H](O)[C@H](O)[C@H]3O)[C@@H](O)[C@H](O)[C@H]2O)[C@@H]2C(CO)=CC[C@H]12
inactive: Potency [1] | Potency [2] | Potency [3]

O=C(O)/C=C/c1ccc2occc2c1O[C@@H]1O[C@H](CO)[C@@H](O)[C@H](O)[C@H]1O
inactive: Potency [1] | Potency [2] | Potency [3]

Cc1cc(CO)c(O)c(C(=O)CC2CC(=O)NC(=O)C2)c1
inactive: Potency [1] | Potency [2] | Potency [3]

C[C@H]1[C@H](C)C[C@@H](C(=O)O)C2CC[C@]3(C)C(=CC[C@@H]4[C@@]5(C)CC[C@H](O)C(C)(C)[C@@H]5CC[C@]43C)[C@@H]21 (stereo not given in full)
inactive: Potency [1] | Potency [2] | Potency [3]

C=CC(C)(O)CC/C=C(\C)C(=O)O[C@@H]1[C@@H](O)[C@H](OC(C)(C=C)CC/C=C(\C)C(=O)O)O[C@H](CO)[C@H]1OC(=O)/C(C)=C/CCC(C)(O)C=C (stereo not given in full)
inactive: Potency [1] | Potency [2] | Potency [3]

CC(=O)c1[nH]cc(CCC(=O)O)c1CC(=O)O
inactive: Potency [1] | Potency [2] | Potency [3]

C=CC(C)(CCC=C(C)C)O[C@@H]1O[C@H](CO)[C@@H](O)[C@H](O)[C@H]1O (stereo not given in full)
inactive: Potency [1] | Potency [2] | Potency [3]

C[C@@H]1C[C@@H](O)[C@@]23CO[C@]2(CO)CCC[C@@H]3[C@@]12C[C@@H](c1ccoc1)OC2=O
inactive: Potency [1] | Potency [2] | Potency [3]

O=C(O)/C=C/c1ccc(O[C@@H]2O[C@H](CO)[C@@H](O)[C@H](O)[C@H]2O)cc1
inactive: Potency [1] | Potency [2] | Potency [3]
